Source: PubChem
TRPV1 PAM: potentiators of human vanilloid receptor 1 (TRPV1); 0.02% of 320,000 active; AID 540277; TRPV1-expressing cells, Fluo-8 calcium influx, capsaicin EC20 potentiation; potentiation, % at 8.33 µM; Q8NER1; in the data active means potentiation above about 80%; inconclusive means between about 30% and that limit
Target sequence (Q8NER1 whole entry, looked up): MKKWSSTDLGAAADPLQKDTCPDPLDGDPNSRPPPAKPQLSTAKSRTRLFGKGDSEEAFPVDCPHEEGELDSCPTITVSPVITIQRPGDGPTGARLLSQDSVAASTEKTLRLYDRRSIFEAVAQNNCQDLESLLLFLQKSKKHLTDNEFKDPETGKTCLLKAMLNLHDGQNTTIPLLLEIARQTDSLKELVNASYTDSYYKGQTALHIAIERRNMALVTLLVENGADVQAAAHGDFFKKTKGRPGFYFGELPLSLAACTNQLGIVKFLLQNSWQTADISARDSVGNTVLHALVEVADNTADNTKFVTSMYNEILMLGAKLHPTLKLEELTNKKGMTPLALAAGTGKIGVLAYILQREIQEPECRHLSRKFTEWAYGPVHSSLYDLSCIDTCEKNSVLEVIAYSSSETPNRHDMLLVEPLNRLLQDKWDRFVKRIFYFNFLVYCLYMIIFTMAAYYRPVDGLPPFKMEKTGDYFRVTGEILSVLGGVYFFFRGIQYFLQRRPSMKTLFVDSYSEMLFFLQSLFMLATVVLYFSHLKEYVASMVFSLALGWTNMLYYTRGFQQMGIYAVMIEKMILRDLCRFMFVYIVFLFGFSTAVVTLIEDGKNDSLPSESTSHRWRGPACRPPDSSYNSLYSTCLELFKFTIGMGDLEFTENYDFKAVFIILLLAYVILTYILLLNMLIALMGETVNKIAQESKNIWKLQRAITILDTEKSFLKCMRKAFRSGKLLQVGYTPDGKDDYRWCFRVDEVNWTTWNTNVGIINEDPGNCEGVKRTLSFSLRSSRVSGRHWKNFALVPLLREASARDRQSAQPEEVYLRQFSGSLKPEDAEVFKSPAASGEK
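TRPV1-expressing cells were cultured overnight at 35.5C and loaded with Fluo-8 calcium dye for 40 to 90 min at room temperature. After a 10 s baseline, compound was added and calcium influx was read kinetically for 3 min (ex 480/em 520 nm).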
KCNH2 WT inh: KCNH2 (human, wildtype) channel inhibition; 0.37% of 340,000 active; activity change, % at 1.84 µM; U2OS, BacMam KCNH2, thallium flux FluxOr; hits give low values; AID 720551;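 active means maximum activity change below -70%; inconclusive means maximum activity change between -70% and -50%; inactive means maximum activity change above -50%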
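U2OS cells transduced with wild-type KCNH2 virus are loaded with FluxOr dye for 45 min, and thallium flux is measured in kinetic reads before and after stimulation buffer. Rate constants are normalized to DMSO controls.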
KCNH2 3.1 inh: blocks the human KCNH2 3.1 channel isoform; U2OS KCNH2 3.1, thallium flux FluxOr; hits give low values; activity change, % (tested at about 1.8 µM); 0.95% of 340,000 active; AID 720553;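 active means maximum activity change below -70%; inconclusive means maximum activity change from -70% to -50%; inactive means maximum activity change above -50%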;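 further: thallium influx rate constant from kinetic fluorescence after stimulation buffer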
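Normalized rate constant (relative to positive and negative DMSO controls) derived from a 2 min kinetic fluorescence read after stimulation; U2OS cells expressing the 3.1 isoform via virus at 1.77 x 10^8 /mL.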
TRPV1 ag: human TRPV1 agonism; Q8NER1; TRPV1-expressing cells, Fluo-8 calcium influx, agonist mode; activation, % at 8.33 µM; 0.19% of 320,000 active; in the data active means activation above about 80%; inconclusive means between about 30% and that limit
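Cells expressing TRPV1 were dye-loaded with Fluo-8 and read kinetically: 10 s baseline, 3 min after compound (agonist portion), then 2 min after EC20 capsaicin (allosteric enhancer portion). Calcium-bound dye fluorescence at 480/520 nm.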
MBNL1 CUG block: blocks human MBNL1 binding to CUG repeat RNA; Q9NR56; TR-FRET MBNL1-His/biotin-(CUG)12 binding, 665/545 ratio; Potency, µM (titrated, usually from 57.5 µM), actives largely listed as inhibitors; 0.036% of 280,000 active; active means well fitted inhibition curve with a large enough effect in the signal ratio, with a control signal flat, not every such curve was filed as active; inconclusive means small, poorly fitted or top-dose-only effect, or effect the other way, or a change in a side signal; inactive means no such curve, though single readings can be large or run the other way; the % refers to the signal ratio
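Compound titration spanned 92 nM–58 uM against the MBNL1-His/biotin-(CUG)12 complex. After 60 min at room temperature with 5 nM streptavidin-XL665 and 0.055 ng/ul terbium anti-His, ratiometric 665/545 nm emission (Ex 340 nm) normalized to controls.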
Numbers stand for hits. Most compounds without a hit are left out; they make up all but 1.3% or so of the library.

`CCOc1ccc(CN2CCN(Cc3cccc4c3OCO4)CC2CCO)cc1` (configuration not stated) gave TRPV1 PAM inactive, KCNH2 WT inh inactive, KCNH2 3.1 inh inactive, TRPV1 ag inactive and MBNL1 CUG block inactive.
`O=C(O)c1nn(CCOc2cccc(Br)c2)c(=O)c2ccccc12` gave TRPV1 PAM inactive, KCNH2 WT inh inactive, KCNH2 3.1 inh inactive, TRPV1 ag inactive and MBNL1 CUG block inactive.
For OCCC1CN(Cc2ccc(F)cc2)CCN1CCCc1ccccc1 (configuration not stated) the results were TRPV1 PAM inactive, KCNH2 WT inh inactive, KCNH2 3.1 inh inconclusive, TRPV1 ag inactive and MBNL1 CUG block inactive.
Screening COc1cc2c(=O)n(CC3CCCO3)c(=O)n(CC(=O)Nc3ccccc3)c2cc1OC (configuration not stated) returned TRPV1 PAM inconclusive, KCNH2 WT inh inactive, KCNH2 3.1 inh inactive, TRPV1 ag inactive and MBNL1 CUG block inactive.
Screening CCOc1nc(Nc2ccc(OC)c(Cl)c2)nc(N2CCN(c3ccc(OC)cc3)CC2)n1 returned TRPV1 PAM inactive, KCNH2 WT inh inactive, KCNH2 3.1 inh -109, TRPV1 ag inactive and MBNL1 CUG block inactive.
`OCCC1CN(Cc2ccc(F)cc2)CCN1CCc1ccccc1` (configuration not stated) gave TRPV1 PAM inconclusive, KCNH2 WT inh inactive, KCNH2 3.1 inh -79.3, TRPV1 ag inactive and MBNL1 CUG block inactive.
`CC1CCN(C2=NC(=O)/C(=C/c3ccccc3F)S2)CC1` gave TRPV1 PAM inactive, KCNH2 WT inh inactive, KCNH2 3.1 inh inactive, TRPV1 ag 88.2 and MBNL1 CUG block inactive.
For CC1(C)CC(=O)C2=C(C1)N(c1ccc(F)cc1)C(=O)C2(O)C(F)(F)F (configuration not stated) the results were TRPV1 PAM inactive, KCNH2 WT inh inactive, KCNH2 3.1 inh -120, TRPV1 ag inactive and MBNL1 CUG block inactive.
Screening Cc1nn(CC(=O)N(C)Cc2ccccc2)c(=O)c2cccn12 returned TRPV1 PAM inactive, KCNH2 WT inh inactive, KCNH2 3.1 inh inactive, TRPV1 ag inactive and MBNL1 CUG block inactive.
Screening COc1ccc(CC(=O)Nc2cccc(SC)c2)cc1OC returned TRPV1 PAM inactive, KCNH2 WT inh inactive, KCNH2 3.1 inh inactive, TRPV1 ag 101 and MBNL1 CUG block inactive.
`CCOC(=O)N1CCC(NC(=O)CCN2C(=O)COc3ccccc32)CC1` gave TRPV1 PAM inactive, KCNH2 WT inh -253, KCNH2 3.1 inh inactive, TRPV1 ag inactive and MBNL1 CUG block inactive.
`O=C(CSc1nc2ccccc2s1)NCc1cc([N+](=O)[O-])ccc1O` gave TRPV1 PAM inconclusive, KCNH2 WT inh inactive, KCNH2 3.1 inh inactive and TRPV1 ag inactive.
For CCOc1ccc2[nH]c(=O)c(CN(CCO)C(=O)c3ccc(Br)cc3)cc2c1 the results were TRPV1 PAM inactive, KCNH2 WT inh inactive, KCNH2 3.1 inh -140, TRPV1 ag inactive and MBNL1 CUG block inactive.
Screening Cc1ccc(Cn2c(=N)c(C(=O)NCC3CCCO3)cc3c(=O)n4cccc(C)c4nc32)cc1 (configuration not stated) returned TRPV1 PAM inactive, KCNH2 WT inh inactive, KCNH2 3.1 inh inactive, TRPV1 ag 81.8 and MBNL1 CUG block inconclusive.
Screening COc1ccc(N/N=C(/C)c2cnnc(-c3ccccc3)n2)cc1 returned TRPV1 PAM inactive, KCNH2 WT inh inactive, KCNH2 3.1 inh inactive, TRPV1 ag inactive and MBNL1 CUG block inactive.
`Cc1ccc(C)c(NC(=O)c2cc(-c3ccccc3O)n[nH]2)c1` gave TRPV1 PAM inactive, KCNH2 WT inh inactive, KCNH2 3.1 inh -80.8, TRPV1 ag inactive and MBNL1 CUG block inactive.
Screening CCOC(=O)N1CCN(C(=S)NC(=O)c2ccnn2C)CC1 returned TRPV1 PAM inactive, KCNH2 WT inh inactive, KCNH2 3.1 inh inactive, TRPV1 ag inactive and MBNL1 CUG block inactive.
O=C(NCCc1ccc(O)c(O)c1)C1COc2ccccc2O1 (configuration not stated) was read as TRPV1 PAM inactive, KCNH2 WT inh inactive, KCNH2 3.1 inh inactive, TRPV1 ag 89 and MBNL1 CUG block inactive.
For CC(=O)Nc1ccc(S(=O)(=O)N2CCCC(C(=O)O)C2)cc1 (configuration not stated) the results were TRPV1 PAM inactive, KCNH2 WT inh inactive, KCNH2 3.1 inh inactive, TRPV1 ag inactive and MBNL1 CUG block inactive.
For Cc1ccc2nc(NC(=O)C3CCN(S(=O)(=O)c4cccs4)CC3)sc2c1 the results were TRPV1 PAM inactive, KCNH2 WT inh inactive, KCNH2 3.1 inh -80.1, TRPV1 ag inactive and MBNL1 CUG block inactive.
Screening CC1CC(C)CN(C(=O)c2nn(C)c3c2CS(=O)(=O)c2ccccc2-3)C1 (configuration not stated) returned TRPV1 PAM inactive, KCNH2 WT inh inactive, KCNH2 3.1 inh inactive, TRPV1 ag inactive and MBNL1 CUG block inactive.
`COC(=O)c1cc(OC)c(OC)cc1NC(=O)CN1CCOCC1` gave TRPV1 PAM inactive, KCNH2 WT inh -236, KCNH2 3.1 inh inactive, TRPV1 ag inactive and MBNL1 CUG block inactive.
For O=C(NC12CC3CC(CC(C3)C1)C2)c1ccc(S(=O)(=O)N2CCOCC2)cc1 the results were TRPV1 PAM inactive, KCNH2 WT inh inactive, KCNH2 3.1 inh -109.3, TRPV1 ag inconclusive and MBNL1 CUG block inactive.
For CC1CN(CCCOc2ccc([N+](=O)[O-])cc2)CC(C)O1 (configuration not stated) the results were TRPV1 PAM inactive, KCNH2 WT inh inactive, KCNH2 3.1 inh inconclusive, TRPV1 ag inactive and MBNL1 CUG block inconclusive.
`COc1cc(CNC(=O)CCCC/C=C\C(C)C)ccc1O` gave TRPV1 PAM inactive, TRPV1 ag 80 and MBNL1 CUG block inactive.
`COC(=O)c1ccc(Cn2cnc3c(cnn3-c3ccc(F)cc3)c2=O)o1` gave TRPV1 PAM inactive, KCNH2 WT inh inactive, KCNH2 3.1 inh inactive, TRPV1 ag inactive and MBNL1 CUG block inactive.
`Cc1nnc2n(c1=O)C(CS(=O)(=O)c1ccc3ccccc3c1)CS2` (configuration not stated) gave TRPV1 PAM inactive, KCNH2 WT inh inactive, KCNH2 3.1 inh inactive, TRPV1 ag inactive and MBNL1 CUG block inactive.
CCOC(=O)N1CCN(C(=S)NC(=O)c2ccc(F)cc2)CC1 was read as TRPV1 PAM inactive, KCNH2 WT inh inactive, KCNH2 3.1 inh -73, TRPV1 ag inactive and MBNL1 CUG block inactive.
Cc1nc(N2CCN(c3ccccn3)CC2)c2c(C)c(C(=O)Nc3ccccc3F)sc2n1 was read as TRPV1 PAM inactive, KCNH2 WT inh inactive, KCNH2 3.1 inh inactive, TRPV1 ag inactive and MBNL1 CUG block inactive.
Screening COC1=CC(=Cc2c(N)n3nc(CC(=O)N4CCCCC4)sc3nc2=O)C=C(OC)C1=O returned TRPV1 PAM inactive, KCNH2 WT inh -70.5, KCNH2 3.1 inh inactive, TRPV1 ag inconclusive and MBNL1 CUG block inactive.
For CCOc1ccccc1CN1CCC(CO)(CCOc2ccccc2)CC1 the results were TRPV1 PAM inactive, KCNH2 WT inh inactive, KCNH2 3.1 inh inactive, TRPV1 ag inactive and MBNL1 CUG block inactive.
Screening O=C(COC(=O)c1ccc(S(=O)(=O)N2CCCCC2)cc1)Nc1ccccc1Cl returned TRPV1 PAM inactive, KCNH2 WT inh inactive, KCNH2 3.1 inh inactive and TRPV1 ag inactive.
CCCCn1c(N)c(N(CC(C)C)C(=O)CSc2nnc(C)n2-c2ccccc2)c(=O)[nH]c1=O was read as KCNH2 WT inh inactive and KCNH2 3.1 inh inactive.
